From the supplement of paper PMC10646978
± gives the standard deviation.

Legend:
Conditions in all cases: modulator concentration 10 µM
[1] = test system: RAW-Dual (murine macrophage reporter line); assay: NF-kB reporter (SEAP) activity fold change vs agonist alone; higher = enhanced NF-kB activity
Outline: (§1)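 Overnight stimulation with a PRR agonist followed pre-incubation for 1 hour at 37 °C with compound at 10 μM final. This was done in RAW-Dual murine macrophage reporter cells seeded at 50 000 per well in 384-well plates. NF-κB (SEAP, QUANTI-Blue absorbance at 620 nm) and IRF (Lucia luciferase, QUANTI-Luc luminescence) were read from the supernatant. Each reporter's fold change relative to the mean agonist-only control on the same plate was averaged over replicate plates.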

[2] = test system: RAW-Dual (murine macrophage reporter line); assay: IRF reporter (Lucia luciferase) activity fold change vs agonist alone; higher = enhanced IRF activity
Outline: as §1

[3] = test system: RAW-Dual (murine macrophage reporter line); assay: viability score (confluency relative to resting cells, overnight) (fraction); higher = more viable, active = viable (0.7 or more)
Outline: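 Confluency was the readout: RAW-Dual macrophages were imaged with IncuCyte after an overnight exposure to compound at 10 μM final. IncuCyte software produced two masks over all imaged wells. The viability score expresses confluency against resting cells, and both masks had to exceed 70% of resting cells for a compound to meet the cutoff.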

[4] = agonist: CpG ODN 1826 0.5 ug/mL

Compound	NF-kB reporter [1, 4]	NF-kB reporter ([1]; agonist: LPS 0.1 ug/mL)	NF-kB reporter ([1]; agonist: MPLA […])	IRF reporter ([2]; agonist: 3'3'-cGAMP 10 ug/mL)	IRF reporter ([2]; agonist: LPS 0.1 ug/mL)	IRF reporter ([2]; agonist: MPLA […])	viability score [3]
CCN(CC)C(=O)Nc1ccc(OCC(O)CNC(C)(C)C)c(C(C)=O)c1 (configuration not stated) [Prestw-1132]	1.41 ± 0.08	1.01 ± 0.062	1.16 ± 0.079	0.979 ± 0.059	1.44 ± 0.15	1.29 ± 0.12	0.997 (active)
CC(C)COc1ccc(CNC(=O)N(Cc2ccc(F)cc2)C2CCN(C)CC2)cc1.CC(C)COc1ccc(CNC(=O)N(Cc2ccc(F)cc2)C2CCN(C)CC2)cc1.O=C(O)[C@H](O)[C@@H](O)C(=O)O	0.136 ± 0.016	0.384 ± 0.16	0.129 ± 0.012	0.0542 ± 0.025	0.528 ± 0.31	0.03 ± 0.0028	0.0597 (inactive)
CC(C)Oc1ccc(Br)cc1C=C(C#N)c1nn(CCO)c(N)c1C#N	1.33 ± 0.11	1.16 ± 0.066	1.11 ± 0.077	0.91 ± 0.027	1.2 ± 0.22	1.03 ± 0.18	1.01 (active)
CS(=O)(=O)N1CCN(Cc2cc3nc(-c4cccc5[nH]ncc45)nc(N4CCOCC4)c3s2)CC1	0.179 ± 0.029	2.63 ± 0.34	2.94 ± 0.17	0.151 ± 0.0092	1.4 ± 0.24	1.33 ± 0.17	0.888 (active)
Cn1c(=O)c2c(ncn2CC(=O)O)n(C)c1=O [Prestw-1507]	0.918 ± 0.25	1.19 ± 0.12	1.04 ± 0.086	0.945 ± 0.053	0.96 ± 0.099	1.17 ± 0.15	0.992 (active)
CC(C)Cn1cc(Cl)c(=O)n(CC(C)C)c1=O	1.12 ± 0.068	1 ± 0.11	1.01 ± 0.056	1.03 ± 0.037	1 ± 0.066	0.991 ± 0.19	0.996 (active)
CC(C)NCC(O)COc1ccccc1C(C)(C)C.Cl (configuration not stated)	0.857 ± 0.063	1.02 ± 0.098	1.15 ± 0.03	0.796 ± 0.029	1.02 ± 0.084	0.952 ± 0.17	0.922 (active)
CS(=O)(=O)N(CC(=O)NCCSCc1cccc(Cl)c1)c1ccc(F)cc1	0.742 ± 0.059	1.06 ± 0.059	0.857 ± 0.07	1.2 ± 0.03	1.13 ± 0.1	0.867 ± 0.26	1.01 (active)
CCc1ccccc1N(CC(=O)Nc1ccc(Cl)cc1C)S(C)(=O)=O	0.842 ± 0.087	1.05 ± 0.068	0.893 ± 0.047	0.88 ± 0.12	1.08 ± 0.14	0.876 ± 0.18	1 (active)
c1ccc(-n2nnnc2SCc2ccc3c(c2)OCO3)cc1	1.1 ± 0.096	1.22 ± 0.14	1.46 ± 0.096	0.785 ± 0.029	0.988 ± 0.11	1.13 ± 0.25	0.998 (active)
CCCCc1oc2ccccc2c1C(=O)c1cc(I)c(OCCN(CC)CC)c(I)c1 [Prestw-409]	0.41 ± 0.08	0.977 ± 0.075	1.15 ± 0.11	0.574 ± 0.025	1.32 ± 0.2	1.51 ± 0.29	1.04 (active)
C=CC(C)(O)CCC=C(C)C (configuration not stated)	0.988 ± 0.085	0.841 ± 0.062	0.999 ± 0.11	1.01 ± 0.038	1.22 ± 0.16	1.34 ± 0.28	1.03 (active)
Cl.OC(CCCN1CCCCC1)(c1ccccc1)c1ccccc1	0.856 ± 0.037	0.895 ± 0.088	0.982 ± 0.061	1.63 ± 0.092	1.1 ± 0.3	1.08 ± 0.47	0.998 (active)
CCC(=O)Nc1ccc(N2CCCCC2)c(Cl)c1	1.1 ± 0.23	1.14 ± 0.091	1.04 ± 0.1	0.773 ± 0.026	1.41 ± 0.18	1.38 ± 0.28	0.992 (active)
Cc1ccc(C)c(Cc2cc([N+](=O)[O-])ccc2C)c1	0.287 ± 0.023	0.436 ± 0.081	0.726 ± 0.026	1.28 ± 0.081	1.01 ± 0.084	1.57 ± 0.28	0.996 (active)
NC(=O)c1c(NC(=O)CN2C(=O)C(=Cc3ccc(Cl)cc3Cl)SC2=S)sc2c1CCCC2	0.936 ± 0.081	1.07 ± 0.067	0.885 ± 0.058	0.841 ± 0.028	1.23 ± 0.092	1.03 ± 0.29	0.997 (active)
CCCCOc1ccc(CC(=O)NO)cc1	1.69 ± 0.38	1.56 ± 0.37	1.34 ± 0.076	0.241 ± 0.0073	0.87 ± 0.19	0.815 ± 0.062	0.999 (active)
CCOc1ccc2nc(N(CCCN(C)C)C(=O)c3ccc(Br)s3)sc2c1.Cl	0.164 ± 0.014	0.836 ± 0.076	0.855 ± 0.13	0.406 ± 0.1	1.14 ± 0.071	0.533 ± 0.083	0.0434 (inactive)
O=c1cc(-c2ccc(O)c(O)c2)oc2cc(O)cc(O)c12 [Prestw-870]	1.08 ± 0.18	1.21 ± 0.12	2 ± 0.16	0.181 ± 0.0054	0.663 ± 0.14	0.61 ± 0.065	0.995 (active)
O=[N+]([O-])c1ccc(Nc2ccccc2O)c2nonc12	1.74 ± 0.097	1.21 ± 0.088	1.7 ± 0.099	0.69 ± 0.023	1.55 ± 0.11	1.28 ± 0.17	0.9 (active)
O=C(O)c1ccccc1	1.07 ± 0.21	1.24 ± 0.38	0.974 ± 0.089	0.933 ± 0.029	1.46 ± 0.34	1.33 ± 0.1	0.998 (active)
Oc1ccc(Cl)cc1-c1nc2ccccc2s1	1.01 ± 0.084	0.944 ± 0.087	0.967 ± 0.091	1.09 ± 0.035	1.29 ± 0.16	1.58 ± 0.23	1.02 (active)
C#Cc1cccc(Nc2ncnc3cc(OCCOC)c(OCCOC)cc23)c1.Cl	0.511 ± 0.11	0.348 ± 0.047	0.233 ± 0.014	0.292 ± 0.03	0.143 ± 0.039	0.0986 ± 0.027	0.853 (active)
COc1ccc(C(NC(=O)c2ccccc2F)c2ccc(OC)cc2)cc1	1.03 ± 0.17	1.08 ± 0.093	1.01 ± 0.095	1 ± 0.032	1.21 ± 0.27	1.24 ± 0.16	1 (active)
Br.O=S(=O)(c1ccc(-c2csc(Nc3ccc(Br)cc3)n2)cc1)N1CCCC1	0.814 ± 0.063	1.08 ± 0.099	0.858 ± 0.065	1.03 ± 0.034	1.37 ± 0.1	1.2 ± 0.16	1.01 (active)
CCC(=O)Nc1ccc(S(=O)(=O)NCC2CCN(Cc3ccccc3)CC2)c(C)c1	0.787 ± 0.038	0.961 ± 0.076	1.08 ± 0.058	1.14 ± 0.053	1.37 ± 0.23	1.49 ± 0.43	0.967 (active)
